From PubChem BioAssay AID1053197 (The Scripps Research Institute Molecular Screening Center, 2014)
Hit rate of the full screen: of about 370,000 compounds, about 2,600 (0.7%) were called active.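 The calls were made as follows: active = inhibition above a cutoff: mean of compounds within the control limits plus 3 SD of those (cut at about 17% in these data); inactive = the rest.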 The full list was thinned out, with actives kept by preference.

target: Sialate O-acetylesterase (Homo sapiens) (UniProt Q9HAT2); assay: human SIAE inhibitors, primary screen, biochemical, fluorescence polarization, FP-Rh probe, 1536-well HTS (AID 1053197); settings: SIAE FP-Rh probe binding, at 9.66 µM, active compounds read high;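 also: 0% = plate median of compound wells and 100% = probe without SIAE protein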
Sequence (Q9HAT2 whole entry, looked up): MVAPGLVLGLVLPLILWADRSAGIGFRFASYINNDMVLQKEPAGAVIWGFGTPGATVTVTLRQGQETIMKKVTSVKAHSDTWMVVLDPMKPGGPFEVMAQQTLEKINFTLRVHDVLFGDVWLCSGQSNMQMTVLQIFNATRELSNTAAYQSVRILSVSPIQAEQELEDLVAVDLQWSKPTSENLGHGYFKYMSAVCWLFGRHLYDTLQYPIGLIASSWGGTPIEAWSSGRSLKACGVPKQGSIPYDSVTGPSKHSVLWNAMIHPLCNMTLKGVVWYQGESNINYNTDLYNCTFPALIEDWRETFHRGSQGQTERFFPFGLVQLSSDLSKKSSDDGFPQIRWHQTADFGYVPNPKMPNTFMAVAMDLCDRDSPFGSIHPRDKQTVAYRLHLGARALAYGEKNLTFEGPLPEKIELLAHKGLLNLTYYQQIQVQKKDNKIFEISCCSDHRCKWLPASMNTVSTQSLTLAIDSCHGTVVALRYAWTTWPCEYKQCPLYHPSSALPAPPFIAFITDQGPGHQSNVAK

Row | Structure (SMILES) | inhibition
1 | CCOC(=O)C1=C(C)N=C2c3ccccc3C(=O)C2C1c1ccc(Br)cc1 (stereo not drawn) | 18% (active)
2 | Cc1ccc(OCc2nnc(SC/C=C/c3ccccc3)n2Cc2ccco2)cc1 | 4.07% (inactive)
3 | O=C(CSc1ccc(Cl)cc1)NC1CC1 | -0.71% (inactive)
4 | NC(=O)C1(N2CCCCC2)CCN(C(=O)c2ccc(C#Cc3ccccc3)o2)CC1 | -5.47% (inactive)
5 | CCCC(=O)NC(=S)Nc1ccc(CN2CCOCC2)cc1 | -1.23% (inactive)
6 | CC(=O)Nc1ccc(S(=O)(=O)N2CCCC2C(=O)O)cc1 (stereo not drawn) | -4.8% (inactive)
7 | Cc1ccc(-n2c(COc3ccccc3)nnc2SCC(=O)Nc2ccc3c(c2)OCCO3)cc1 | -2.64% (inactive)
8 | C=CCN(Cc1ccc2c(c1)OCO2)C(C#CC1CC1)C(C)(C)C (stereo not drawn) | 4.36% (inactive)
9 | CCc1ccc(N(CC)c2ncnc3nc[nH]c23)cc1 | -3.78% (inactive)
10 | Cc1ccc2c(c1)C1CN(C)CCC1N2C(=O)c1ccccc1NS(=O)(=O)c1ccc(F)cc1C (stereo not drawn) | -4.94% (inactive)
11 | CC1(C)C/C(=C(/C#N)C(N)=O)CCO1 | 17.1% (active)
12 | COc1ccc(-c2nnc(SCC(=O)c3ccc4c(c3)OCCO4)o2)cc1 | -8.81% (inactive)
13 | Oc1ccc2ccc3cccc[n+]3c2c1 | 17.1% (active)
14 | Cc1[nH]c2ccccc2c1C(=O)CSCC(=O)O | 30.1% (active)
15 | CCOC(=O)N1CCN(C(=O)CSc2ccc(Cl)cc2)CC1 | 19% (active)
16 | COc1ccc(-n2c(SCC(=O)Nc3ccccc3-c3ccccc3)nnc2-c2cccnc2)cc1 | 4.69% (inactive)
17 | CCOC(=O)N1CCN(C(=O)C[C@@H]2C(=O)N(CCc3ccc(Cl)cc3)C3=CCCC[C@]32C(=O)OCC)CC1 | 2.23% (inactive)
18 | NC(=O)C1CCN(C(=O)COc2cccc3cccnc23)CC1 | 4% (inactive)
19 | COc1cccc(/C=C2\CC3(OC(C)=O)CCCN2C3)c1 (stereo not drawn) | 5.6% (inactive)
20 | CC(=O)OC12CCCN(C1)/C(=C/c1ccncc1)C2 (stereo not drawn) | 0.93% (inactive)
21 | COC(=O)C12C=C3CC(c4ccccc4)=C3C(=O)N1Cc1[nH]c3ccccc3c1C2 (stereo not drawn) | 5.02% (inactive)
22 | N#Cc1ccc(OC[C@@H](O)CN2CCC(C(O)(c3ccccc3)c3ccccc3)CC2)c(F)c1 | -5.05% (inactive)

Row | Structure (SMILES) | inhibition
23 | S=C(NCCCc1cnc[nH]1)NCCCN(Cc1ccc(Cl)c(Cl)c1)c1ccc(Br)cn1 | 38.7% (active)
24 | Cc1cc(C(=O)NNC(=O)c2cccc(S(=O)(=O)N3CCOCC3)c2)c2ccccc2n1 | 0.67% (inactive)
25 | Cc1ccc(N=C2NC(=O)/C(=C/C=C/c3ccco3)S2)cc1C | 27.6% (active)
26 | Nc1ncnc2c1ncn2[C@@H]1O[C@H](C(=O)N[C@@H](CCc2ccccc2)C(=O)NCC(=O)N2CCOCC2)[C@@H](O)[C@H]1O | 2.34% (inactive)
27 | CCOC(=O)[C@]12CCCC=C1N(CCCOC)C(=O)[C@@H]2CC(=O)N1CCOCC1 | -6.36% (inactive)
28 | CC(C)=CCc1ccc(O)c(=O)cc1C(C)C | 6.87% (inactive)
29 | CCOC(=O)[C@]12CCCC=C1N(Cc1ccc(OC)cc1)C(=O)[C@@H]2CC(=O)NCc1cccs1 | 0.94% (inactive)
30 | O=C(NC(=S)Nc1ccc(NC(=O)c2cccs2)cc1)c1ccc([N+](=O)[O-])cc1 | 26.9% (active)
31 | O=C(N1CCOCC1)N1CC[C@H]2[C@H](CCCN2Cc2ccc(F)cc2)C1 | 0.67% (inactive)
32 | CCC(=O)Nc1ccc2c(c1)C(=O)N(C)[C@@H]1CC[C@@H](CC(=O)NCCc3ccccc3)O[C@H]1CO2 | 1.28% (inactive)
33 | C=C(C)C#CC(Cc1ccccc1)NCC1CC1 (stereo not drawn) | 4.41% (inactive)
34 | O=C(NNc1c2ccccc2nc2ccccc12)c1cc2ccccc2cc1O | 49.5% (active)
35 | COCCNC(=O)c1cc2c(Br)ccc(Br)c2nc1N | -3.42% (inactive)
36 | CC(=O)Nc1ccc(S(=O)(=O)N2CCN(C3CCCCCCC3)CC2)cc1 | 1.94% (inactive)
37 | CC(C)c1cc(N=O)cc(C(C)C)c1O | 25.2% (active)
38 | O=C(NCc1cccs1)C1CCCN(S(=O)(=O)c2ccc([N+](=O)[O-])cc2)C1 (stereo not drawn) | 3.31% (inactive)
39 | CN(Cc1ccc(CNC[C@H]2O[C@@H](n3cnc4c(N)ncnc43)[C@H](O)[C@@H]2O)o1)S(C)(=O)=O | -0.06% (inactive)
40 | O=C(NCc1cccnc1)c1ccc2nc([C@@H]3O[C@H](CO)[C@H](O)[C@H](O)[C@H]3O)[nH]c2c1 | -0.84% (inactive)
41 | CN(CC(=O)Nc1cccc(F)c1)CC(=O)Nc1cccc([N+](=O)[O-])c1 | 21.2% (active)
42 | Cc1ccc(S(=O)(=O)N2CCC(C(=O)OCC(=O)N(C)c3ccccc3)CC2)cc1C | -1.79% (inactive)
43 | CCn1c(=S)[nH]c2cc(S(=O)(=O)N3CCOCC3)ccc21 | -1% (inactive)
44 | Oc1ccc(/C=C/c2c(F)cccc2F)c2cccnc12 | 9.1% (inactive)

Row | Structure (SMILES) | inhibition
45 | O=C(CCn1nnc2ccccc2c1=O)N[C@@H](Cc1c[nH]c2ccccc12)C(=O)O | 2.35% (inactive)
46 | C=C1C(C(C)C)N(C)C2=NC(c3ccccc3)CC(=O)N12 (stereo not drawn) | 6.93% (inactive)
47 | Cc1nc(CNc2ncnc3ccc(-c4ccc5c(c4)OCO5)cc23)cs1 | -10.9% (inactive)
48 | CCOc1cc(N2CCOCC2)c(OCC)cc1NC(=O)COc1cccc2cccnc12 | 25.5% (active)
49 | Cc1ccc(-n2c(SCC(=O)Nc3ccc(S(=O)(=O)Nc4nccs4)cc3)nnc2-c2ccncc2)cc1 | -12.6% (inactive)
50 | COc1ccc(C2OCC3(CO2)SC(=O)NC3=O)cc1OC (stereo not drawn) | 17.2% (active)
51 | CC[C@@H](CCC(=O)N(c1ccccc1)c1ccccc1)C1CC1 | -1.88% (inactive)
52 | CCN(CC)S(=O)(=O)c1cc(C(=O)Nc2cc(S(=O)(=O)N3CCOCC3)ccc2N2CCCC2)ccc1F | 1.03% (inactive)
53 | O=C(NCc1ccco1)/C(=C/c1cccc([N+](=O)[O-])c1)NC(=O)c1ccco1 | -7.3% (inactive)
54 | Oc1ccc(/C=N/N(Cc2ccccc2)c2ccccc2)cc1 | 19.4% (active)
55 | COC(=O)c1cccc(Cn2ccc3ccc(-c4ccc5ccn(C(=O)C6CCCCC6)c5c4)cc32)c1 | -4.45% (inactive)
56 | c1coc(CCNc2ncnc3ccc(-c4ccc5c(c4)OCO5)cc23)c1 | -15.4% (inactive)
57 | COc1ccc(CN2C/C(=C/c3ccccc3)N3C(=O)C[C@@H](c4ccccc4)N=C23)c(OC)c1 | 3.22% (inactive)
58 | CCCCn1c(=S)[nH]c2cc(S(=O)(=O)N3CCCCC3)ccc21 | 8.16% (inactive)
59 | CC(C)(C)OC(=O)NCc1cc(F)ccc1/C=C/S(=O)(=O)NCCc1ccccc1 | -1.86% (inactive)
60 | COc1ccc(C(=O)NNc2cc(C)nc(NNC(=O)c3ccc(OC)cc3)n2)cc1 | -3.36% (inactive)
61 | Cc1ccc(Cn2cc(CN3[C@@H](C)COc4cc(Br)ccc4S3(=O)=O)nn2)cc1 | -0.41% (inactive)
62 | CCC(Oc1ccccc1)C(=O)OCC(=O)Nc1c(C)nn(-c2ccccc2)c1C (stereo not drawn) | 5.85% (inactive)
63 | CN(C)[C@H]1CCN(c2cccc3c2S(=O)(=O)N2CC[C@H](C2)O3)C1 | -4.89% (inactive)
64 | O=C(CNS(=O)(=O)c1ccccc1F)N1CCN(c2ccccn2)CC1 | 2.08% (inactive)
65 | C=CS(=O)(=O)N(Cc1nnn(Cc2ccccc2)c1Br)[C@H](C(=O)OC)C(C)C | 2.36% (inactive)
66 | CCOC(=O)C1=C(O)/C(=C/c2ccc(OCC(=O)Nc3ccc(C)cc3)cc2)N=C1C | -21.7% (inactive)

Row | Structure (SMILES) | inhibition
67 | O=C(c1c[nH]c2ccccc12)N1CCC(Oc2cccnc2)CC1 | 7.61% (inactive)
68 | CC1CN(/C=C/C(=O)C(F)(F)F)CC(C)O1 (stereo not drawn) | 2.43% (inactive)
69 | CCC(=O)N1CCC(C(N)=O)(N2CCCCC2)CC1 | -0.17% (inactive)
70 | COc1ccc(/C=C2\CC3(OC(C)=O)CCCN2C3)cc1 (stereo not drawn) | 5.11% (inactive)
71 | Cc1cccc(Cn2c(N3CCN(c4ccccc4)CC3)nc3c2c(=O)n(C)c(=O)n3C)c1 | -1.65% (inactive)
72 | Cc1ccccc1CS(=O)(=O)Cc1ccc(C(=O)Nc2ccc(Cl)cc2)o1 | -4.56% (inactive)
73 | c1ccc2[nH]c(-c3nc4ccccc4[nH]3)nc2c1 | 47.9% (active)
74 | O=C(N/N=C/c1sc(N2CCCCC2)nc1-c1cccs1)c1cccnc1 | 19.6% (active)
75 | Cc1cc2ccccn2c1C(=O)c1cccc(S(=O)(=O)N2CCOCC2)c1 | -6.52% (inactive)
76 | CN(C)c1ccc(NC(=O)NC2CCCCN(Cc3ccc(Cl)cc3)C2=O)cc1 (stereo not drawn) | 11.1% (inactive)
77 | Cn1c(CC(=O)Nc2ccc(F)cc2)nnc1SCC(=O)NC1CCCCC1 | 2.38% (inactive)
78 | CNC(=S)N/N=C/c1cn(Cc2ccc(C)cc2)c2ccccc12 | 18.3% (active)
79 | O=S1(=O)c2ccc(Br)cc2OC[C@H](Cc2ccccc2)N1Cc1cn(Cc2ccccc2)nn1 | 3.61% (inactive)
80 | O=C(CSc1nc2sc3c(c2c(=O)n1-c1ccccc1)CCCC3)NN=Cc1ccc(OCc2ccccc2)cc1 | 8.02% (inactive)
81 | COc1cc(/C=C/C(=O)n2cnc3ccccc32)cc(OC)c1OC | -3.74% (inactive)
82 | CCC(=O)Nc1ccc2c(c1)C(=O)N(C)[C@H]1CC[C@H](CC(=O)NCCOC)O[C@@H]1CO2 | -4.02% (inactive)
83 | CC1CC(C)CN(C(=O)CSc2nnc(CSc3ncccn3)n2C)C1 (stereo not drawn) | -4.27% (inactive)
84 | CCCNC(=O)Nc1ccc2c(c1)C(=O)N(C)[C@H]1CC[C@H](CC(=O)NCC3CCCCC3)O[C@@H]1CO2 | -0.34% (inactive)
85 | CC(c1c[nH]c2ccccc12)c1c(-c2ccccc2)n(C)c2ccccc12 (stereo not drawn) | 10.3% (inactive)
86 | CC(C)/C=N/NC(=O)c1cc(Br)ccc1O | 19.5% (active)
87 | O=C(Nc1ccc(Cl)cc1)c1csc([C@@H]2O[C@H](CO)[C@H](O)[C@H](O)[C@H]2O)n1 | -0.06% (inactive)
88 | Cc1ccc(CN2CCCCC(NC(=O)C3CCCCC3)C2=O)cc1 (stereo not drawn) | -2.58% (inactive)
